Usually Inhibition stands for the change of the read-out against control, counted positive when it falls.

Among the data in ChEMBL document CHEMBL4296182, “CO-ADD screening of NIH NCI Diversity Set V” are Inhibition values, retold here.

In one test the test system is Staphylococcus aureus. Description: Antibacterial activity against Staphylococcus aureus MRSA ATCC 43300 (CO-ADD:GP_020); MIC in CAMBH media using NBS plates, by Resazurin F(560/590). The settings on record: Concentration 20 uM, ASSAY_TEST Inhibition of Bacterial Growth, detection method Resazurin, Fluorescence (ex560/em590), MEDIA CAMHB, plate type 384well, CORNING #3640, time 18 hr. The format is functional. For orientation: Resazurin is reduced to fluorescent resorufin, in cell work by metabolically active cells.

Another test concerns Acinetobacter baumannii. The test is described as follows: Antibacterial activity against Acinetobacter baumannii ATCC 19606 (CO-ADD:GN_034); MIC in CAMBH media using NBS plates, by Resazurin F(560/590). Format: functional. The settings on record: Concentration 20 uM, ASSAY_TEST Inhibition of Bacterial Growth, detection method Resazurin, Fluorescence (ex560/em590), MEDIA CAMHB, plate type 384well, CORNING #3640, time 18 hr.

Another test relates to Escherichia coli. The test is described as follows: Antibacterial activity against Escherichia coli ATCC 25922 (CO-ADD:GN_001); MIC in CAMBH media using NBS plates, by Resazurin F(560/590). The format is functional. Conditions: Concentration 20 uM, ASSAY_TEST Inhibition of Bacterial Growth, detection method Resazurin, Fluorescence (ex560/em590), MEDIA CAMHB, plate type 384well, CORNING #3640, time 18 hr.

Another test relates to Klebsiella pneumoniae. The settings on record: Concentration 20 uM; ASSAY_TEST Inhibition of Bacterial Growth; detection method Absorption (OD600); MEDIA CAMHB; plate type 384well; NBS; CORNING #3640; time 18 hr.
A further test relates to Candida albicans. The settings on record: 20 µM.
The subject of another test is Cryptococcus neoformans. Conditions: Concentration 20 uM; ASSAY_TEST Inhibition of Fungal Growth; detection method Resazurin; Absorption (OD600-OD570); plate type 384well; NBS; CORNING #3640.

For part of these data: Results with a measured potency or affinity are listed apart.

`O=C(CC1C=Cc2ccccc2N1C(=O)c1ccccc1)c1ccccc1` (stereo not given): the Inhibition is 3.75% in the test on Staphylococcus aureus; 6.29% in the test on Acinetobacter baumannii; 9.32% in the test on Escherichia coli; 9.71% in the test with Klebsiella pneumoniae; 2.1% in the test on Candida albicans; -5.82% in the test with Cryptococcus neoformans.

For `CCN(c1ccccc1)c1nc(Cl)nc2c1cnn2C`, the Inhibition with Staphylococcus aureus was 9.86%; with Acinetobacter baumannii it was 12.26%; in the test with Escherichia coli, 4.23%; in the test with Klebsiella pneumoniae it was 13.76%; in the test on Candida albicans, 2.54%; in the test on Cryptococcus neoformans, -8.45%.

Regarding `Cc1ccncc1C(N)=O`, the Inhibition in the test on Staphylococcus aureus is 0.11%; in the test on Acinetobacter baumannii, -6.4%; in the test with Escherichia coli it was 17.18%; with Klebsiella pneumoniae, 14.09%; with Candida albicans, 1.98%; in the test on Cryptococcus neoformans, -4.15%.

With `CS(=O)(=O)O.Cc1cc2c(cc1[N+](=O)[O-])NC(CNC(C)C)CC2` (stereo not given), the Inhibition in the test on Staphylococcus aureus was 12.97%; in the test on Acinetobacter baumannii, 12.49%; in the test on Escherichia coli, 3.18%; in the test on Klebsiella pneumoniae it was 6.82%; in the test on Candida albicans, -0.29%; with Cryptococcus neoformans, -5.85%.

On to `CCS(=O)(=O)C1C(=O)N(C)C(S(=O)(=O)CC)C(=O)N1C` (stereo not given), for which the Inhibition was 23.63% in the test on Staphylococcus aureus; 9.14% with Acinetobacter baumannii; 3.65% in the test with Escherichia coli; 7.03% in the test with Klebsiella pneumoniae; 1.37% in the test with Candida albicans; -11.73% in the test with Cryptococcus neoformans.

For `O=c1cc(-c2ccc(O)cc2)oc2c(O)c(O)c(O)c(O)c12`, the Inhibition in the test with Staphylococcus aureus is 7.67%; with Acinetobacter baumannii, -15.85%; in the test with Escherichia coli it was 3.54%; in the test on Klebsiella pneumoniae it was 11.62%; in the test on Candida albicans, 6.97%; with Cryptococcus neoformans, -2.27%.

With `CC(=O)NC1=C/C(=C\[N+](=O)[O-])C=C1O`, the Inhibition in the test on Staphylococcus aureus is -1.13%; in the test on Acinetobacter baumannii, 0.39%; in the test on Escherichia coli it was 10.35%; with Klebsiella pneumoniae, 11.59%; in the test on Candida albicans, 0.53%; in the test on Cryptococcus neoformans, -2.2%.

On to `CCn1c(=O)n(C)c2c(=O)n(C)c(=O)n(C)c21`, for which the Inhibition in the test with Staphylococcus aureus is -2%; in the test on Acinetobacter baumannii it was -10.53%; with Escherichia coli, 11.39%; in the test with Klebsiella pneumoniae, 6.07%; in the test with Candida albicans it was -0.98%; in the test on Cryptococcus neoformans it was -11.25%.

For the compound `CCOC(=O)C(C)c1c(C(=O)c2ccc(C)nc2)c2ccccc2n1C` (stereo not given), the Inhibition in the test with Staphylococcus aureus is 10.11%; with Acinetobacter baumannii, 9.14%; in the test on Escherichia coli it was -0.3%; in the test with Klebsiella pneumoniae, 16.34%; in the test on Candida albicans, 0.68%; with Cryptococcus neoformans, -10.08%.

With `Oc1ccc(-c2nc3ccccc3s2)c(O)c1`, the Inhibition in the test with Staphylococcus aureus is -7.97%; with Acinetobacter baumannii it was -9.73%; in the test on Escherichia coli, 5.22%; in the test on Klebsiella pneumoniae, 6.81%; in the test with Candida albicans it was 13.4%; with Cryptococcus neoformans, -4.68%.

In the case of `CSc1ccc(NC(=O)Nc2ccccc2C(N)=O)cc1`, the Inhibition in the test on Staphylococcus aureus was determined as 16.3%; with Acinetobacter baumannii it was 11.66%; in the test on Escherichia coli, 11.12%; in the test on Klebsiella pneumoniae it was 15.39%; in the test on Candida albicans it was 4.24%; in the test with Cryptococcus neoformans, 3.99%.

Regarding `Cc1cc2c(c(C#N)c1C)NC=NC2C` (stereo not given), the Inhibition was 11.79% in the test on Staphylococcus aureus; -0.59% in the test with Acinetobacter baumannii; 15.46% with Escherichia coli; 8.12% in the test on Klebsiella pneumoniae; -2.89% with Candida albicans; -13.76% in the test on Cryptococcus neoformans.

As for `O=C(/C=C/c1ccccc1)CC(c1ccccc1)N1CCOCC1` (stereo not given), the Inhibition in the test with Staphylococcus aureus is 13.93%; with Acinetobacter baumannii, 0.36%; with Escherichia coli it was -4.09%; with Klebsiella pneumoniae, 21.53%; in the test on Candida albicans, 12.7%; in the test with Cryptococcus neoformans it was -9.56%.

For `CC(O)(c1ccccc1)C(c1ccccc1)C1CCCCN1` (stereo not given), the Inhibition is 9.45% with Staphylococcus aureus; 13.67% in the test on Acinetobacter baumannii; -4.2% in the test with Escherichia coli; 13.38% with Klebsiella pneumoniae; 7.26% with Candida albicans; -3.74% in the test with Cryptococcus neoformans.

For `COc1cc(C(=O)C(=O)c2ccc(O)c(OC)c2)ccc1O`, the Inhibition in the test with Staphylococcus aureus was -3.81%; in the test on Acinetobacter baumannii, -13.36%; with Escherichia coli it was 16.47%; with Klebsiella pneumoniae, 8.6%; in the test with Candida albicans it was 1.86%; in the test on Cryptococcus neoformans, -17.88%.

Consider `CCOC(=O)CC(=O)NC(C)(C)CCCCC(C)(C)NC(=O)CC(=O)OCC`, for which the Inhibition in the test on Staphylococcus aureus was -5.26%; in the test with Acinetobacter baumannii it was -12.04%; in the test with Escherichia coli, 17.83%; in the test on Klebsiella pneumoniae it was 13.05%; in the test on Candida albicans, -0.86%; in the test on Cryptococcus neoformans it was -4.13%.

Turning to `O=C(Cn1ccc(=O)[nH]c1=O)Nc1ccc(C(=O)O)c(O)c1`, the Inhibition is 10.2% in the test on Staphylococcus aureus; -9.39% in the test with Acinetobacter baumannii; 10.79% with Escherichia coli; 11.75% in the test with Klebsiella pneumoniae; -1.14% in the test with Candida albicans; -6.61% with Cryptococcus neoformans.

In the case of `COc1ccc(OC)c(NC(=O)c2cc3oc4ccccc4c3cc2O)c1`, the Inhibition with Staphylococcus aureus is 13.76%; in the test on Acinetobacter baumannii it was 8.19%; in the test with Escherichia coli, 5.92%; in the test on Klebsiella pneumoniae it was 9.42%; in the test with Candida albicans, -3.33%; in the test on Cryptococcus neoformans, -0.7%.

Consider `Nc1nc(SCc2ccccn2)c2ncn(C3OC(CO)C(O)C3O)c2n1` (stereo not given), for which the Inhibition with Staphylococcus aureus was 6.83%; in the test with Acinetobacter baumannii, 2.95%; in the test with Escherichia coli it was 4.84%; in the test with Klebsiella pneumoniae, 10.89%; in the test on Candida albicans, -1.39%; in the test on Cryptococcus neoformans, -4.63%.

As to `CCOC(=O)C1CC(=O)c2cc(OC)c(OC)cc2C1` (stereo not given), the Inhibition in the test on Staphylococcus aureus was -2.55%; in the test on Acinetobacter baumannii, 9.78%; in the test with Escherichia coli, 7.27%; with Klebsiella pneumoniae it was 13.25%; in the test with Candida albicans, 3.32%; in the test with Cryptococcus neoformans, -12.53%.

In the case of `COc1ccc(CC(=O)c2ccc(O)cc2O)cc1` [ONONETIN], the Inhibition was 1.4% in the test with Staphylococcus aureus; 4.43% with Acinetobacter baumannii; 2.27% in the test on Escherichia coli; 20.95% in the test with Klebsiella pneumoniae; 17.6% in the test with Candida albicans; -13.72% with Cryptococcus neoformans.

Consider `Cn1cnc([N+](=O)[O-])c1N=C(N)N`, for which the Inhibition with Staphylococcus aureus is -12.1%; with Acinetobacter baumannii, -2.18%; with Escherichia coli, 11.15%; in the test on Klebsiella pneumoniae, 7.43%; in the test with Candida albicans it was -4.73%; with Cryptococcus neoformans it was 1.78%.

On to `CN1CCN(C(=O)/C=C/c2ccc([N+](=O)[O-])o2)CC1`, for which the Inhibition in the test on Staphylococcus aureus was 14.1%; with Acinetobacter baumannii it was 5.92%; in the test on Escherichia coli, -7.59%; with Klebsiella pneumoniae, 6.31%; with Candida albicans it was 3.54%; with Cryptococcus neoformans, 10.04%.

For the compound `S=C1SCN(CCc2ccccc2)CN1CCc1ccccc1`, the Inhibition was -3.89% in the test on Staphylococcus aureus; 1.92% in the test on Acinetobacter baumannii; 3.19% in the test with Escherichia coli; 4.28% in the test on Klebsiella pneumoniae; 31.3% in the test with Candida albicans; -3.46% in the test with Cryptococcus neoformans.

With `CSc1cccc(NC(=O)N2CCN(C)CC2)c1`, the Inhibition in the test with Staphylococcus aureus was 0.63%; in the test on Acinetobacter baumannii, -10.8%; in the test on Escherichia coli, 6.03%; with Klebsiella pneumoniae it was 6.8%; in the test with Candida albicans, 3.78%; in the test on Cryptococcus neoformans it was -18.46%.
